The entries come from a sample that favours hits as a whole.
KDM5B inhibitor – Primary screen for KDM5B Histone Demethylases FDH-coupled qHTS; Lysine-specific demethylase 5B (Homo sapiens), Q9UGL1; KDM5B demethylase, FDH-coupled NADH fluorescence (FDH is formaldehyde dehydrogenase); Potency, µM (series often up to 57.7 µM), most hits filed as inhibitors; 2.6% of 220,000 active; AID 1347165, 2019; active means well fitted inhibition curve with a large enough effect; further: nearly all actives have a fitted effect of over 70% in size
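Here, H3K4me3 peptide (12.5 µM in substrate mix) is demethylated by KDM5BΔAP, 200 nM final, after 10 min compound exposure. Formaldehyde product is coupled through FDH (0.25 U/mL in mix) to NADH fluorescence; 30-min ΔRFU feeds dose-response curves.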
Hits are given with their value; - = inactive.

SMILES | KDM5B inhibitor
O=C(COCC1CCCO1)N1CCc2onc(-c3ccc4c(c3)OCO4)c2C1 (stereo not given) | 22µM
Cn1cccc1C(=O)N1CCC(Oc2ccccc2-c2nc(C3CCOCC3)no2)C1 (stereo not given) | -
O=C1NC(=NC2CCCC2)C2(CCN(CC3CC3)C2)N1c1cccnc1 (stereo not given) | -
COc1ccc(-c2nn(-c3ccccc3C)cc2CNC(C)c2cn(C)nc2C)cc1F (stereo not given) | -
COc1ccccc1-c1cc2c(nc1-c1ccccc1)nc(C(=O)NCCN(C)C)n2C | 32µM
CCc1ccc2oc(=O)cc(CN3CCN(Cc4ccccc4)CC3)c2c1 | -
COCc1cn2c(=O)n(C)cc(-c3cccc(F)c3)c2n1 | -
CCc1cccc(C)c1NC(=O)CC12CC3CC(CC(C3)C1)C2 | -
CCCN(CCC)C(=O)CSc1c2c(nc3ccc(Cl)cc13)CCCC2 | -
CN(C)C[C@@H]1CN(c2ccncn2)C[C@H]1NC(=O)c1ccc(F)cc1Cl | -
O=C(NCCC1CCN(C(=O)Nc2cccc(F)c2)CC1)c1ccccc1 | -
Cc1cc2c(nc1C)oc1c(=O)n(CC(=O)N3CCOCC3)cnc12 | -
Fc1ccc(CNC(=S)NCc2cccs2)cc1 | -
Cc1ccc(S(=O)(=O)Nc2ccc(C)n(CC(=O)Nc3ccccc3)c2=O)cc1 | -
CSc1ccc2cc(CN(C)CCO)c(-c3ccc(Cl)cc3)nc2c1 | 28µM
Cc1c(-c2cn(C)c(=O)n3cc(COc4ccccc4)nc23)cnn1C | -
CC(C)c1nc2c(c(-c3ccc(Cl)cc3)n1)CCN(Cc1cccc3ccccc13)CC2 | 56µM
COc1ccc(N2C(=O)[C@@H]3Cc4nc[nH]c4CN3C2=O)cc1 | -
Cc1cc(OCC(=O)N(Cc2ccc(N(C)C)cc2)CC2CCCO2)ccc1Cl (stereo not given) | -
COc1cc2c(cc1OC)C(C[C@H]1CN(C(=O)c3ccc(F)cc3)CC[C@H]1CC(=O)O)=NCC2 | -
O=C(Nc1ccccc1)c1nc2c(o1)CCN(Cc1cccnc1)CC2 | -
CC(C)CNC(=O)C(C)(C)Oc1nn(CC2CC2)c2ccc(CN3CCCC3)cc12 | 40µM
O=C(O)Cn1ccc2cc(OCCc3cccc(-c4ccc(F)cc4)c3)cnc21 | 40µM
NCc1cnccn1 | -
CC(C)N(C)CC1CCN(C(=O)Nc2cccc(Cl)c2)CC1 | -
SMILES | KDM5B inhibitor
COC(=O)CNC(=O)C1CCCN(C(=O)c2cc3ccccc3[nH]2)C1 (stereo not given) | -
COc1ccc(Cl)cc1C(=O)NCc1nnnn1-c1ccccc1 | -
Cc1noc(C)c1-c1cnc(Nc2cccc(C(F)(F)F)c2)c2c1CCO2 | 35µM
Cc1ccc(-c2ccc3nnc(CNC(=O)c4cccc(C(F)(F)F)c4)n3n2)cc1 | 32µM
Cc1ccc(C)c(C(=O)NCc2nnc3ccc(-c4ccc(C)c(C)c4)nn23)c1 | 14µM
CC1(C(=O)NCc2ccncc2)CCCc2cnc(Nc3ccccc3F)nc21 (stereo not given) | -
C[C@H]1[C@@H]2[C@@H](O)C([C@H](C)C(=O)NCc3ccco3)CC[C@@]2(C)CC[C@@H]1NC(=O)c1ccccc1 (stereo not given in full) | -
CC1(COc2cccnc2)COc2ccc(C(=O)NCc3ccc4c(c3)OCO4)cc2N1 (stereo not given) | 16µM
O=C(CCS(=O)(=O)c1cccc2nonc12)Nc1ccc(F)cc1F | -
Cc1nn(C(=O)CCCC(=O)N2CCC(Cc3nncn3C)CC2)c2ccccc12 | -
CC(=O)N1CCCC2(C1)CN(C)c1ccc(C(=O)NC(C)C)cc12 (stereo not given) | 35.5µM
O=C(NCCC1CCN(C(=O)Nc2cc(F)ccc2F)CC1)c1ccoc1 | -
COc1cccc(CC2(CO)CCCN(C(=O)c3cn4ccsc4n3)C2)c1 (stereo not given) | -
COc1ccc(-c2[nH]nc3ncc(-c4ccc([S+](C)(=O)[O-])cc4)nc23)cc1F | -
O=C(CSCc1nc2cccnc2n1C1CCCCC1)NCc1cccc(Cl)c1 | -
Cc1ccc(CN2CCC(CNC(=O)c3cccc4c3SCCC4=O)CC2)cc1 | -
COc1ccc(CCc2nc3nccc(-c4ccncc4)n3n2)cc1 | -
CCCCNC(=O)COC(=O)CSc1nc2ccccc2o1 | -
CN1C[C@@H](NC(=O)NCc2ccccc2)C[C@H]1c1nc(-c2cccnc2)no1 | -
COc1ccc(-c2noc(-c3nc(-c4ccccc4F)no3)n2)cc1OC | -
Cc1ccc(-c2nc(C(=O)N3CCN(c4ccc(C)cc4C)CC3)no2)cc1 | -
CCCSc1nnc(NC(=O)Nc2ccc(C)cc2)s1 | -
COc1cccc(CNc2cc(Cl)nc3ccnn23)c1 | -
O=C(NCc1ccccc1Cl)C1CCCN(S(=O)(=O)c2cccc3nonc23)C1 (stereo not given) | -
COc1ccc(NC(=O)CSc2nnc(C3CCCCC3)n2-n2cccc2)cc1 | -

Screening results as filed in PubChem BioAssay.
